# Source: PubChem (several laboratories)
# DAX1 inh-1: NR0B1 (DAX1) inhibition | P51843 | HEK293 Gal4-DAX1 luciferase reporter, luminescence | inhibition, % at 6.75 µM | hit rate 0.99% among 340,000 | AID 504766;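 active = inhibition above the mean over all tested compounds plus 3 SD, cut at about 4.2% in these data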;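 also: 0% = DAX1-transfected cells with DMSO and 100% = empty-vector control cells with DMSO; inhibition shows as a rise in luminescence from relieved DAX1 repression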
# Target sequence (P51843 207-470 limits assumed): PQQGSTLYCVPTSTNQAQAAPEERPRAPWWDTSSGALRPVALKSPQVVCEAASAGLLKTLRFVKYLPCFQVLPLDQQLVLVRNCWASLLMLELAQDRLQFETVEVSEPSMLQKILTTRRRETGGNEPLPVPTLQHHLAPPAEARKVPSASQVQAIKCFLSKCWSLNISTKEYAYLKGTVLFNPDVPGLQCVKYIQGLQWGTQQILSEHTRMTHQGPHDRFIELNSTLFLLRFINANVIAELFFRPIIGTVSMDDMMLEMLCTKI
# DAX1 inh-2: blocks DAX1 repression of SF-1 activated StAR promoter | HEK293T StAR-luciferase reporter, SF-1/DAX-1 repression relief | inhibition, % at 6.8 µM | hit rate 1.1% among 370,000 | AID 652010;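 active = inhibition above the mean over all tested compounds plus 3 SD, cut at about 3.6% in these data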;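 also: 0% = DAX-1 cells with DMSO and 100% = cells lacking DAX-1 with DMSO; higher inhibition means more luminescence from relief of DAX-1 repression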
# ssDAF12 agonist: activates DAF-12 receptor from parasite S. stercoralis | activation, % at 6.8 µM | HEK293 ssDAF-12/GRIP1 lit1-tk-luc reporter, luminescence; % of 3 µM dafachronic acid response | hit rate 1% among 370,000;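 active = activation above the mean over all tested compounds plus 3 SD, cut at about 0.9% in these data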;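 also: 0% = DMSO-only wells and 100% = 3 µM delta7-dafachronic acid wells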
# hgDAF12 agonist: activates the H. glycines DAF-12 receptor ligand-binding domain; HEK293 GAL4-hgDAF12 UAS-luciferase reporter, agonist luminescence; normalized to butyrate control; activation, % at 6.8 µM; hit rate 1.8% among 370,000; AID 687014;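 active = activation above a cutoff set at the mean of all screened compounds plus 3 SD, cut at about 10% in these data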;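 also: 0% = DMSO wells and 100% = sodium butyrate wells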
# NR1D1 modulator: modulates human Rev-erb alpha binding to DNA. Rev-erbα–FITC-DNA binding, fluorescence polarization, 90 min. activity, % at 10 µM. hit rate 0.79% among 370,000;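 active = activity above about 14%, limit read from the data; passing the limit was not always enough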;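 also: 0% = DMSO wells with 35 nM protein and 100% = DMSO wells with 750 nM protein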
# hcDAF-12 act: H. contortus DAF-12 activation, primary screen. HEK293 hcDAF-12 lit1-tk-luc reporter, luminescence; 0% DMSO, 100% Δ7-dafachronic acid. activation, % at 6.8 µM. hit rate 1.4% among 370,000;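 active = activation above the mean of all tested compounds plus 3 SD, cut at about 5.5% in these data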;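 also: 100% = response to 3 µM Δ7-dafachronic acid high control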
# Numbers without * were called inactive; . = no result given. Sampled rows, rich in hits. Any-hit rate of the full collection: about 4.8%.
SMILES,DAX1 inh-1,DAX1 inh-2,ssDAF12 agonist,hgDAF12 agonist,NR1D1 modulator,hcDAF-12 act
Cc1ccccc1-c1noc(-c2ccccc2C(=O)O)n1,2,1,-1,-2,-2,0
CCOC(=O)[C@@]12CCC3=C1N(CCC3)C(=O)[C@H](CC(=O)N1CCCCC1)C2,.,-1,-1,-3,-4,-1
Cc1sc2nc(CN3CCOCC3)[nH]c(=O)c2c1-c1ccccc1,0,0,-1,2,-4,-3
Cc1oc2c(C)c3oc(=O)c(CCC(=O)NCCCN4CCOCC4)c(C)c3cc2c1C,6.7*,0,0,-2,0,-2
COC(=O)C1CN(CCO)CCS(=O)(=O)N1Cc1cccc(Cl)c1 (stereo not given),.,1,-1,-3,-1,0
COc1ccc(C(CNC(=O)CSc2ccccc2F)N2CCOCC2)cc1 (stereo not given),0,0,1.1*,-1,-2,-1
CCN(CC(=O)Nc1ccccc1C(F)(F)F)C(=O)c1oc2ccc(OC)cc2c1C,1,4.2*,0,5,0,-1
O=C(OCCN1CCN(C2CN(Cc3cn(Cc4ccc([N+](=O)[O-])cc4)nn3)S(=O)(=O)C2)CC1)c1cc2ccccc2o1 (stereo not given),.,-1,-1,-2,0,1
Cc1ccc(NC(=O)CCCNC(=O)c2ccc(Cl)cc2)nc1,1,1,-1,4,-18,0
CCN1CCCCC(NC(=O)c2cccc(C(F)(F)F)c2)C1=O (stereo not given),.,-1,-1,-1,-4,-1
COC(=O)c1c(NC(=O)C2CCCCC2C(=O)O)sc2c1CCCCC2 (stereo not given),4.9*,2,0,3,-3,3
COC(=O)c1ccc(CNC(=O)c2c3c(nc4ccccc24)CCN(Cc2ccccc2)C3)cc1,-1,0,-2,0,-1,2
CCOC(=O)C1=NNC(C(=O)O)C1c1ccccc1 (stereo not given),0,-1,0,10*,3,6.0*
NS(=O)(=O)c1cccc(NC(=O)c2cc(=O)c3ccccc3o2)c1,4.8*,0,-1,5,5,2
O=C(Nc1ccc(F)cc1F)c1ccc2c(c1)OCCO2,-1,2,0,13*,-5,6
Cc1[nH]c2ccccc2c1CCN(Cc1cccs1)C(=O)Nc1cccc2c1OCO2,.,1,0,11*,-3,5
COC(=O)[C@H](C(C)C)N1CCc2nnn(Cc3ccc(C)cc3)c2-c2cc(F)ccc2S1(=O)=O,.,-1,-2,-2,0,-3
C#CCNC(=O)CSCc1nc(-c2ccc(OCC)cc2)oc1C,.,.,-2,3,-8,-3
COc1ccc(CNc2ccc3c(c2)nc(C)n3C)cc1,0,2,-1,6,-3,3
Fc1ccc(-c2nnc(Cc3ccc(Cl)cc3)o2)cc1,2,1,-1,12*,-3,-1
COc1cccc(-c2ccc(=O)n(CC(=O)NCCN3CCOCC3)n2)c1,1,0,0.9*,3,0,0
O=C(O)c1cccc(-n2cc(-c3cccc(C(F)(F)F)c3)cn2)c1,1,1,1,13*,-5,5
O=C(CSc1ncnc2ccccc12)c1ccc2c(c1)OCCO2,-2,0,-1,5,4,-1
CN(C)CCC(=O)c1ccc2c(c1)OCO2,4,0,-1,-1,-11,-1
Cc1ccc(S(=O)(=O)Nc2ccc(O)c3ccccc23)c(C)c1,-1,-1,0,-2,2,0
SMILES,DAX1 inh-1,DAX1 inh-2,ssDAF12 agonist,hgDAF12 agonist,NR1D1 modulator,hcDAF-12 act
O=C(Nc1ccc2nsnc2c1)NC1CCCCC1,3,2,0,12*,-3,3
N#CCc1cc2ccc3cccc4ccc(c1)c2c34,7.0*,0,-1,-2,-1,0
NC(=O)c1ccccc1NC(=O)CN1CCOCC1,4.3*,0,-1,1,0,-1
O=C(CSc1nnc(-c2cccnc2)n1Cc1ccco1)Nc1ccc(Cl)c(Cl)c1,.,-1,-1,-1,-5,-4
CCOP(=O)(OCC)c1ccc2c(c1)C(=O)c1ccccc1-2,.,.,-1,4,2,-2
COc1ccccc1C(=O)COC(=O)c1cc(S(=O)(=O)N2CCCCC2)ccc1N1CCOCC1,-1,1,-1,0,-2,0
CCCC(=O)N1CCC[C@]2(CC[C@@H](CCC(C)=O)O2)C1,.,2,-1,-1,1,0
Cc1cc(-c2onc3ccc(Cl)cc23)ccc1O,0,0,0,7,1,6.2*
Cc1cc(NC(=O)COc2cc(F)cc(F)c2)n(-c2ccccc2)n1,.,-2,-2,3,1,-2
COC(=O)c1sccc1N/N=C/c1cccc(Oc2ccccc2)c1,2,2,-1,11*,0,1
COc1ccc(Cc2c(C3CCCCC3)nc3ccc(Br)cn23)c(C)c1,.,1,0,-1,3,1
COCCNC(=O)c1ccc(CS(=O)(=O)c2ccc(OC)cc2)o1,5.2*,-1,-1,-4,-4,0
C[C@@H]1CN([C@@H](C)CO)C(=O)c2cc(-c3cccnc3)cnc2O[C@H]1CN(C)C(=O)c1cccc(F)c1,6.5*,0,0,0,0,0
CC(Oc1ccc(Br)cc1)C(=O)N1CCc2ccccc21 (stereo not given),0,-1,-1,1,-3,-1
COc1cccc(-c2cc3onc(-c4ccccc4)c3c(=O)n2C)c1,2,3,0,12*,9,5
O=[N+]([O-])c1ccc2cn(-c3ccccc3)nc2c1,1,3,1.1*,13*,10,6.0*
Cc1cc(Oc2cccnc2)ccc1NC(=O)CCc1c[nH]c2ccccc12,.,-1,-1,-2,4,3
COC(=O)[C@]12C[C@H](CC(=O)N3CCN(C(=O)C4CC4)CC3)C(=O)N(Cc3ccc4c(c3)OCO4)C1=C[C@H](C(C)C)O[C@@H]2C1CC1,.,1,-1,-3,-7,-3
CCOc1ccc(S(=O)(=O)Nc2cccc(C(=O)NCC(c3ccccc3)N(C)C)c2)cc1 (stereo not given),1,3.6*,-1,3,-2,-1
NS(=O)(=O)c1cccc(NC(=O)CCSc2ccccc2Cl)c1,-1,1,-1,5,1,4
COc1cc(Cl)cc(C(c2c(C(=O)O)[nH]c3ccccc23)c2c(C(=O)O)[nH]c3ccccc23)c1O,1,1,-1,2,-4,5.7*
c1nc(NCC2CCCO2)c2cc(-c3ccc4c(c3)OCO4)ccc2n1 (stereo not given),.,.,-1,2,5,1
CCCN1C2CCCC1CC(NC(=O)c1ccccc1OCC)C2 (stereo not given),1,2,0.9*,3,-3,5
